USP28 block: inhibitors of human USP28 deubiquitinase | Q96RU2 | purified USP28, Ub-rhodamine cleavage fluorescence, 30 min | inhibition, % at 25 µM | 47,000 compounds, 3% hits | AID 1645857
USP30 inh: human USP30 deubiquitinase inhibition | Q70CQ3 | purified USP30, Ub-rhodamine cleavage fluorescence | inhibition, % at 25 µM | 47,000 compounds, 5.3% hits | AID 1645860
USP17 inh: human USP17-like deubiquitinase inhibition. A8MUK1. purified USP17, Ub-rhodamine cleavage fluorescence, 3 h. inhibition, % at 50 µM. 47,000 compounds, 6.5% hits. AID 1645855
USP8 inh: human USP8 deubiquitinase inhibition; P40818; purified USP8, Ub-rhodamine cleavage fluorescence, 30 min; inhibition, % at 20 µM; 47,000 compounds, 4.2% hits; AID 1645853
An asterisk follows results filed as active; i = inactive; nt = not tested or not shown. The list is not random: actives were taken first. Their share in the collection is about 13%. Cut-off read from the data, not from the text of the source: active = inhibition above about 30%; inactive = the rest.

SMILES | USP28 block | USP30 inh | USP17 inh | USP8 inh
Cc1cccc(OCC(=O)Nc2onc3c2CCCC3)c1 | 20 | 12 | 2 | 7
Cc1ccc(NC(=O)CSc2nnc(-c3n[nH]c4c3CCC4)n2N)cc1C | -1 | 21 | 5 | 8
Cc1ccc(OCC(=O)Nc2c(C)nc3sccn3c2=O)c(C)c1 | 11 | -31 | 3 | -20
N#Cc1cc([N+](=O)[O-])ccc1NCC1COc2ccccc2O1 (stereo unspecified) | 47* | -41 | -8 | -2
CC(CCc1ccccc1)NC(=O)C(=O)c1cn(CC(=O)N2CCOCC2)c2ccccc12 (stereo unspecified) | 9 | 50* | 44* | 1
CN1CCc2nc(NC(=O)COc3ccc(C#N)cc3)sc2C1 | 33* | 59* | 83* | -3
Cc1ccc(C(=O)Nc2nnc3n2CCCS3)cc1 | 32* | -4 | -16 | 4
CC(C)(C)OC(=O)NC1CCN(S(=O)(=O)c2ccc(Cl)cc2)CC1 | 9 | 22 | 8 | 18
COc1ccccc1CNC(=O)c1ccc(CSc2nc3ccncc3n2Cc2ccccc2)cc1 | 31* | 56* | 40* | -10
O=C(Cn1cncc(C(=O)NC2CCCC2)c1=O)Nc1cccc(F)c1 | -4 | 0 | 82* | 3
O=C(Cc1ccc(Cl)cc1)N1CCN(c2ncnc3c2nnn3Cc2ccccc2)CC1 | 12 | 35* | 7 | 3
Cc1cccc(NC(=O)Cc2nnc(-c3ccc4ncccc4c3)o2)c1 | -7 | -28 | -5 | -278
COc1cc(NC(=O)CSc2cc(=O)n(C)c3cc(Cl)ccc23)cc(OC)c1OC | -3 | -2 | -15 | -23
COc1ccccc1Nc1ncc2c(n1)CC(C)CC2=O (stereo unspecified) | 18 | 23 | 17 | 24
COc1ccc(CNC(=O)Cn2c(=O)[nH]c3c(-c4ccccc4F)c[nH]c3c2=O)cc1 | -47 | -31 | -18 | 87*
Cc1nc2cc3c(cc2n1CC(=O)NC1CCCCC1)OCCO3 | -9 | -9 | -6 | 0
COc1ccccc1NS(=O)(=O)c1ccc2oc(SCc3cn4c(C)cc(C)nc4n3)nc2c1 | 9 | 31* | nt | -65
O=C(Nc1ccc(F)cc1)c1c(O)c2cnn(Cc3ccccc3)c2[nH]c1=O | 3 | -1 | 0 | 42*
CCN1CCN(CCNC(=O)c2cc3cn(C4CC4)cc3s2)CC1 | -19 | -144 | 2 | -10
Cc1nn(-c2cc(N3CCOCC3)ncn2)c(C)c1CCC(=O)Nc1ccc(C(C)C)cc1 | 4 | -7 | 65* | -151
CCCCOc1ccc(C(=O)NC2(c3nc(-c4cccnc4)no3)CCCCC2)cc1 | 10 | 32* | 17 | 16
COc1ccc(-c2nn(-c3ccccc3)c3[nH]c(=O)c(CNCc4cccs4)cc23)cc1OC | -18 | -71 | -47 | 78*
O=C(Nc1nc2c(s1)CN(C(=O)Nc1ccccc1F)CC2)c1cnccn1 | -17 | -59 | -38 | -314
CC(C)NC(=O)N1CCC2(CC1)C(=O)NCN2C(=O)Cc1ccccc1 | 4 | 15 | 0 | -73
CC12CCCC(O1)c1c(cc3c(c1O)C(=O)c1c(O)cc(O)cc1C3=O)O2 (stereo unspecified) | -26 | -125 | -22 | -17
SMILES | USP28 block | USP30 inh | USP17 inh | USP8 inh
O=C(Cn1cc(C(=O)c2ccc(Cl)cc2)c(=O)c2cc(F)ccc21)Nc1ccc(F)c(F)c1 | -39 | -86 | -2 | 0
CC1=C(C(=O)OCCc2ccccc2)C(c2ccc3c(c2)OCO3)NC(=O)N1 (stereo unspecified) | 34* | 39* | 14 | 6
CCOc1ccc(NC(=O)Cn2c(-c3ccccc3)cc(C(C)=O)c2C)cc1 | 11 | 37* | nt | 36*
COc1ccc(CNCC2COCc3c(C)nnn3C2)cc1 (stereo unspecified) | 2 | 6 | -1 | -40
O=C(Nc1cccc(Br)c1)c1cccc(N2CCCCS2(=O)=O)c1 | -1 | -16 | -9 | 5
CN(C)c1ccc(/C=N/NC(=O)c2ccc(Cl)cc2)cc1 | -2 | 23 | 88* | 51*
CCc1c(Cl)c(O)c(Cl)c(O)c1C(=O)O[C@H]1C(C)O[C@@H](OC/C2=C\C=C\CC(O)/C(C)=C/C(CC)C(O[C@@H]3OC(C)(C)[C@H](O)C(O)[C@@H]3OC(=O)C(C)C)/C(C)=C/C(C)=C/CC(C(C)O)OC2=O)[C@@H](OC)C1O (stereo partly specified) | 23 | 1 | 18 | 3
COc1cc2c(=O)c(C(=O)c3ccc(F)cc3)cn(CC(=O)Nc3ccc4c(c3)OCCO4)c2cc1OC | 0 | -65 | 37* | -19
COc1cc2nc(CN3CCN(c4ccccc4F)CC3)[nH]c(=O)c2cc1OC | 1 | -4 | -7 | -2
CCN(CC)c1nc(F)c2c(c1F)S(=O)(=O)CCN2Cc1cccnc1 | 8 | 8 | 58* | 90*
COc1ccc(CNC(=O)CN2C(=O)c3ccccc3C2c2c[nH]c3ccccc23)cc1 (stereo unspecified) | -7 | 0 | 6 | -8

Compound activity: PubChem, Buhrlage Lab, Dana-Farber Cancer Institute and Novartis Institutes for BioMedical Research (Cambridge, Mass)
